These results are taken from PubChem BioAssay.

For this assay, the system named is Wnt5a (protein binding on small-molecule microarray). The assay is described as follows: Wnt5a binders on small-molecule microarray, primary screen, biophysical, 635/667 nm fluorescence (AID 1142).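 Note: fluorescence read at 667 nm with signal to noise per printed feature.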 The conditions noted are these: 635 nm fluorescence, higher = more signal.
The molecule `CC(C)Cc1ccc(CN2CC[C@@H](NC(=O)Nc3ccccc3)C2)cc1` had a composite z-score of 0.0405.

`CC(C)C[C@@H]1NC(=O)[C@@H]2C[C@H](C(=O)NCCCCN(C)C)[C@H](c3cccc(OCCO)c3)N2C1=O` came in with a composite z-score of -0.179.

On to `CC1CC/C=C\[C@H]2OC34C=CCN(C(C)C)C(=O)[C@H]3N(CCCCCCO)C(=O)[C@@H]4C2C(=O)O1` (stereo not given in full), for which the composite z-score is -0.574.

For the molecule `COc1ccc(CCNC(=O)[C@@]2(Sc3ccc(C)cc3)CC(=O)N(C3Cc4ccccc4C3)[C@@H]2c2ccc(CO)cc2)cc1`, the composite z-score was 1.56.

Molecule `COc1ccc(-c2nc(-c3ccccc3)c3c(c2C)CO[Si]3(C(C)C)C(C)C)cn1` displayed a composite z-score of 0.0934.

`CCCC[C@@H]1C[C@H]1[C@@H](NC(=O)c1cccs1)c1ccc(C(F)(F)F)cc1` yielded a composite z-score of -0.553.

The molecule `CN1C(=O)C2C=CC(C(O)c3ccc(F)cc3)N(Nc3ccccc3)C2C1=O` (stereo not given) gave a composite z-score of -0.126.

Consider `OCC1CC(c2ccccc2)=NO1` (stereo not given), for which the composite z-score came to 0.111.

With `COC1OC[C@]2(C)[C@H]3C4=C(CN2C(=O)OC(C)(C)C)[C@H](C)C(CO)C(CO)C4CC[C@@H]13` (stereo not given in full), the composite z-score was determined as 0.987.

For the molecule `NCCCCCCNC(=O)[C@@H]1C[C@@H]2C(=O)N[C@@H](CCCCN)C(=O)N2[C@@H]1c1cccc(OCCO)c1`, the composite z-score came to 0.57.

`CCOC(=O)C1=C[C@@H](c2ccccc2)N(S(=O)(=O)c2ccc(C)cc2)[C@H]1c1ccccc1Cl` showed a composite z-score of 0.387.

As to `CCOc1cc(C(O)C2C=CC3C(=O)N(c4ccccc4)C(=O)C3N2Nc2ccc(C#N)cc2)ccc1O` (stereo not given), the composite z-score was -0.162.

In the case of `CCCCCCCCCCC(O)C1C=CC2C(=O)N(C)C(=O)C2N1NC(=O)OC(C)(C)C` (stereo not given), the composite z-score is -0.121.

As to `NCCCCCNC(=O)[C@@H]1C[C@@H]2C(=O)NCC(=O)N2[C@@H]1c1cccc(OCCO)c1`, the composite z-score came to 0.468.

In turn, `[N-]=[N+]=NCc1ccccc1[C@H]1OC(c2ccc(OCCCO)cc2)=N[C@@]1(CCS(=O)(=O)c1ccccc1)C(=O)N1CCCCC1` gave a composite z-score of 0.526.

As to `CCOC(=O)C[C@H]1[C@H](OC(=O)c2ccccc2-c2ccccc2)[C@@H](NC(=O)c2ccc(-c3ccccc3)cc2)c2cc(OCCCO)ccc2N1C(=O)c1ccc2ccccc2n1`, the composite z-score was determined as 0.0868.

Molecule `CCCCCCc1nc(C2CC2)cc2c1[Si](C(C)C)(C(C)C)OC2` showed a composite z-score of -0.306.

With `O=C1C[C@@](C(=O)NCCN2CCOCC2)(c2ccc([N+](=O)[O-])cc2)[C@@H](c2ccc(CO)cc2I)N1C1CCCCC1`, the composite z-score stood at 0.642.

Take `COC(=O)[C@@]1(Cc2ccc(OC)cc2)[C@H]2c3cc(C(=O)N4CCCC4)n(Cc4c(-c5ccccc5)noc4C)c3C[C@H]2CN1C(=O)c1ccccc1`: the composite z-score was found to be 1.01.

Regarding `CC(C)(C)N1CC=CC23O[C@@H]4C=CCCOC(=O)C4[C@H]2C(=O)N(CCO)[C@@H]3C1=O` (stereo not given in full), the composite z-score is -0.323.

Consider `O=C1O[C@@H](c2ccccc2)[C@@H](c2ccccc2)N2[C@@H](c3ccccc3OCCO)[C@]3(C(=O)Nc4ccc(C#CCCO)cc43)[C@@H](C(=O)N3CCCCCCC3)[C@H]12`, for which the composite z-score was found to be 2.37.

`CO[C@]12C=C(Br)[C@@H](C[C@@H]1c1cccc(C)c1)[C@@]1(CO1)C2=O` yielded a composite z-score of -0.161.

On to `O=C1C2C=CC(C(O)c3ccccc3)N(Nc3ccccc3F)C2C(=O)N1c1ccccc1` (stereo not given), for which the composite z-score was found to be 0.1.

In turn, `CC[C@H]1C2=C3C(CC[C@H]4C(OCc5ccc(F)cc5C(F)(F)F)OC[C@](C)([C@@H]34)N(C(=O)OC(C)(C)C)C2)C(COC)C1COC` (stereo not given in full) displayed a composite z-score of -0.173.

For `Cc1ccc(S[C@]2(C(=O)O)CC(=O)N(C3Cc4ccccc4C3)[C@@H]2c2ccc(CO)cc2)cc1`, the composite z-score is -0.127.

In the case of `COc1ccc(NC(=O)O[C@H]2[C@H](OC(=O)Nc3ccccc3)[C@@H](OC(=O)Nc3ccccc3)[C@@H](OC)O[C@@H]2CO)cc1`, the composite z-score was 1.48.

The molecule `CCCC[C@@H]1C[C@H]1[C@@H](NC(=O)Cc1ccccc1)c1ccc(-c2ccccc2)cc1` came in with a composite z-score of -0.111.

`N#Cc1ccc(NN2C(C(O)c3ccc(F)cc3)C=CC3C(=O)N(c4ccccc4)C(=O)C32)cc1` (stereo not given) displayed a composite z-score of 0.0035.

Turning to `[N-]=[N+]=NCc1ccccc1C[C@]1(C(N)=O)N=C(c2ccc(OCCCO)cc2)O[C@H]1c1ccccc1`, the composite z-score is 0.0841.

As for `COCCCNC(=O)[C@@]1(Cc2ccccc2N=[N+]=[N-])N=C(c2ccc(OCCCO)cc2)O[C@H]1c1ccccc1`, the composite z-score was 1.51.

`CN(C)CCCNC(=O)[C@@H]1c2ccccc2C(=O)N(Cc2ccccc2Cl)[C@H]1c1ccc(CO)cc1` came in with a composite z-score of -0.12.

As to `C=C(/C(=C/C[C@H](OC(=O)c1ccncc1)c1ccc(CO)o1)c1cc(C(=O)OC)ccc1OC)C(C)C`, the composite z-score was -0.0222.

For the molecule `C=CCC(OC(C)=O)[C@@H]1[C@@H](N(Cc2ccc(-c3cccc(C(F)(F)F)c3)o2)C(=O)c2ccc(-c3ccccc3)cc2)c2cc(OCCCO)ccc2N1C(=O)c1ccc2ccccc2n1` (stereo not given in full), the composite z-score was -0.0222.

As for `CCCCN1CC=CC23O[C@@H]4/C=C\CCC(C)OC(=O)C4[C@H]2C(=O)N(C(CO)C(C)C)[C@@H]3C1=O` (stereo not given in full), the composite z-score is -0.0931.

In turn, `[N-]=[N+]=Nc1ccccc1[C@H]1OC(c2ccc(OCCCO)cc2)=N[C@@]1(Cc1ccccc1)C(=O)N1CCCCC1` returned a composite z-score of 1.57.
